Laboratory results: PubChem BioAssay AID651814 (National Center for Advancing Translational Sciences (NCATS), 2012)
The whole screen tested about 2,100 compounds, of which about 590 (28%) were called active. About 42% were inconclusive and are not listed. The list shows a part of the results. A number with no mark means an inactive call. Calls follow the shape of the dose curve; as a rule, active = well fitted inhibition curve with a large enough effect; inconclusive = small, poorly fitted or top-dose-only effect; inactive = flat fitted curve, though single readings scatter.

The compounds below were run against DNA dC->dU-editing enzyme APOBEC-3F (Homo sapiens) (UniProt Q8IUX4) (assay: qHTS for inhibitors of Vif-A3F interactions: Cherry picks). Details: HeLa A3F-eYFP + Vif (tagged APOBEC3F with the HIV-1 protein that degrades it), eYFP fluorescence, 24 h.
Source text: The recent discovery and characterization of host restriction factors, which provide a potent defense to invading retroviruses, has provided new targets for antiviral drug development. APOBEC3G (A3G) and APOBEC3F (A3F) are potent cytidine deaminases that block HIV-1 replication; HIV-1 expresses the Vif protein, which counteracts A3G and A3F by binding to them and inducing their proteasomal degradation. The Vif-A3G and Vif-A3F interactions provide two potential targets for development of small molecules which can interfere with the ability of Vif to degrade A3G or A3F. […] To identify inhibitors that can interfere with Vif mediated degradation of A3G and A3F, we have developed Hela cell lines that stably express A3G or A3F tagged with eYFP at the C-terminal end (A3G-eYFP or A3F-eYFP, respectively) and Vif. In the absence of an inhibitor, Vif induces degradation of A3G-eYFP and A3F-eYFP, and the cells are not fluorescent. In the presence of an inhibitor, it is expected that Vif will be unable to degrade A3G-eYFP and/or A3F-eYFP, resulting in an increase in yellow fluorescence. In this assay, Vif A3F was screened against the cherry picks ordered from the MLSMR. NIH Chemical Genomics Center [NCGC] NIH Molecular Libraries Probe Centers Network [MLPCN] MLPCN Grant: MH093245 Assay Submitter (PI): Vinay Pathak, National Cancer Institute
A3F-Vif cells were harvested from T225 flask and resuspended in phenol free OPTI-MEM medium with 5% FBS. Then 5 uL of 140,000 cells/mL resuspended cells was dispensed into each well of low base Aurora COC 1,536-well plates (black walled, clear bottom) using a Multidrop Combi dispenser. After overnight culture at 37 deg C with 5% CO2, a total of 23 nL of compounds at 5 selected concentrations from the NPC or positive control (2 mM stock of MG132) in DMSO was transferred to each well of the assay plate using a pintool (Kalypsys, San Diego, CA), and the plates were further incubated at 37 deg C with 5% CO2 for 24 hours. After that, the plates were measured on Acumen Explorer (TTP Lab Tech). The fluorescence was detected by 488 nm/Ex and […].
Also: nearly all actives have a fitted effect of over 70% in size.
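For max response in this document: % of control where 0% means no effect; active compounds raise eYFP fluorescence by blocking Vif-driven A3F loss.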
Potency is read from the fitted curve at half-maximal effect.

DNA dC->dU-editing enzyme APOBEC-3F (Homo sapiens), sequence (Q8IUX4 whole entry, looked up): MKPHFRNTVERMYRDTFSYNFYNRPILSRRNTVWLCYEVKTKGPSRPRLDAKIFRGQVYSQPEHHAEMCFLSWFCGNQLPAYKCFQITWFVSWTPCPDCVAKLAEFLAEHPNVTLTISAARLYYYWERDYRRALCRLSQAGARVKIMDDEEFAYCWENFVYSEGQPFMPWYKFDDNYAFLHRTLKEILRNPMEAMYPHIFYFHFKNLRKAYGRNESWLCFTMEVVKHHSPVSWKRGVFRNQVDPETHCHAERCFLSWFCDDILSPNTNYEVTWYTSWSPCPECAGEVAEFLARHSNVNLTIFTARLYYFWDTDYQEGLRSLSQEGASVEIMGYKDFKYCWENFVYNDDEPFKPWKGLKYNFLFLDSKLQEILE

Row | Compound | Potency | max response [%]
1 | O=C(N/N=C/C=C/c1ccco1)c1ccncc1 | – | -0.284
2 | CCOC(=O)/C=c1/s/c(=C\c2c(OC)ccc3ccccc23)c(=O)n1CC(=O)NCC1CCCO1 (centres undefined) | 11.2 µM (active) | –
3 | N#CC1=C(N)C(C#N)(C#N)[C@H](c2c(F)cccc2F)[C@H]2CC3(CC=C12)OCCO3 | 20.6 µM (active) | –
4 | Cc1nnc(NC(=O)c2sc3nc(-c4cccs4)cc(C(F)(F)F)c3c2N)s1 | 7.31 µM (active) | –
5 | COc1ccc(NC(=O)c2ccc(NC(=O)C(C)C)cc2)c([N+](=O)[O-])c1 | – | -19.6
6 | CC(C)(C)C(=O)Nc1sc2c(c1C#N)CCN(Cc1ccccc1)C2 | – | -17.1
7 | O=[N+]([O-])c1ccc(N/N=C/c2c[nH]c3ccccc23)c(S(=O)(=O)Nc2ccc(Cl)cc2)c1 | 18.4 µM (active) | –
8 | CN(C)c1ccc(/C=C(/C#N)C(=O)NCc2ccccc2)o1 | 14.6 µM (active) | –
9 | NC(=S)N/N=C/c1ccccc1OC(=O)/C=C/c1ccccc1 | – | -3.11
10 | CNCC(O)Cn1c2c(c3ccccc31)CCCC2 (centres undefined) | – | 1.63
11 | CCOC(=O)c1ccc(NC(=O)Cn2ncc(Cl)c(Cl)c2=O)cc1 | – | -29.1
12 | CCN(CC)c1ccc2cc(-c3nc4ccccc4n3C)c(=O)oc2c1 | 4.11 µM (active) | –
13 | Cc1ccnc(N/C=C(\C#N)c2nc(-c3cccc(Br)c3)cs2)c1 | 11.2 µM (active) | –
14 | CC(NC(=O)c1ccc(Nc2nc3ccccc3n3nnnc23)cc1)c1ccccc1 (centres undefined) | 16.4 µM (active) | –
15 | CCN1C(=S)SC(=O)C1=C1C=C(C)N(Cc2ccco2)C(C)=C1 | 17.7 µM (active) | –
16 | COc1ccccc1NS(=O)(=O)c1cc([N+](=O)[O-])ccc1N/N=C/c1sc(N2CCOCC2)nc1-c1ccccc1 | 2.06 µM (active) | –
17 | COc1ccc2cc(C(=O)C3CCCN(Cc4ccccn4)C3)ccc2c1 (centres undefined) | – | 1.49
18 | Cc1ccc(S(=O)(=O)Nc2cc(Cl)c(O)c3ncccc23)cc1 | – | -26.9
19 | N#CC(C(=S)Nc1ccccc1)c1nc2ccccc2[nH]1 (centres undefined) | – | -16.9
20 | C/C(=N\NC(=S)NC(C)C)c1ccc(C(C)(C)C)cc1 | – | -1.78
21 | CN(C)S(=O)(=O)c1ccc(N2CCCC2)c(C(=O)N2CCN(S(=O)(=O)c3ccc(F)c(F)c3)CC2)c1 | – | 3.41
22 | O=C(N/N=C/c1ccc([N+](=O)[O-])o1)c1sc2ccccc2c1Cl | 8.2 µM (active) | –
23 | CCCN1C(=O)C(Cc2nc3ccccc3c(=O)n2CC)c2cc(Br)ccc21 (centres undefined) | – | -0.982

Row | Compound | Potency | max response [%]
24 | Cc1ccc2c(c1)Sc1c(ccc3ccccc13)N2 | 16.4 µM (active) | –
25 | CC(=O)c1cccc(NC(=O)C2CCCN(S(=O)(=O)c3cccc4nonc34)C2)c1 (centres undefined) | – | -0.245
26 | Cn1cc(/C=C/c2ccnc3ccccc23)c2ccccc21 | 23.1 µM (active) | –
27 | Cc1ccccc1OCC(=O)N/N=C/c1ccc(N(C)C)cc1 | – | -27.7
28 | CCOC(=O)N1CCc2c(sc3c2C(=O)NC(c2ccc(N(C)C)cc2)N3)C1 (centres undefined) | 20.6 µM (active) | –
29 | CCCCn1c(N)c(N(CC(C)C)C(=O)Cc2ccc(S(=O)(=O)N3CCOCC3)s2)c(=O)[nH]c1=O | 23.1 µM (active) | –
30 | COc1ccc(C(=O)c2sc3nc4c(c(C(F)(F)F)c3c2N)CN(C(C)=O)CC4)cc1OC | 23.1 µM (active) | –
31 | CC(O)CN(CC(C)O)c1ccc2c(c1)Cc1cc([N+](=O)[O-])ccc1-2 (centres undefined) | 3.66 µM (active) | –
32 | CC(=O)c1cc(NC(=O)c2ccc(Cl)cc2)c(=O)oc1/C=C/N(C)C | 6.27 µM (active) | –
33 | CN(C)c1ccc(/C=C2/C[N+](C)(C)C/C(=C/c3ccc(N(C)C)cc3)C2=O)cc1 | 2.59 µM (active) | –
34 | O=C1c2ccccc2C(=O)c2cc(N3CCCCC3)ccc21 | 8.86 µM (active) | –
35 | O=C(OCC12CC3CC(CC(C3)C1)C2)c1ccc(NCc2cc(O)ccc2O)cc1 | – | -19.8
36 | COc1ccc2nc3ccccc3nc2c1NC(=O)c1ccc(Cl)cc1 | 16.4 µM (active) | –
37 | CCOc1cc(N(CC)CC)ccc1/C=C(/C#N)c1nc2ccccc2[nH]1 | 1.46 µM (active) | –
38 | COc1ccccc1OCC(=O)N/N=C/C=C/c1ccc([N+](=O)[O-])o1 | 10.3 µM (active) | –
39 | Oc1ccc(-c2nc(-c3ccc(O)c(O)c3)cs2)cc1 | 4.44 µM (active) | –
40 | Cc1ccc(CNC(=O)Cn2cc(C(=O)c3ccc(Cl)cc3)c(=O)c3ccc(C)nc32)cc1 | – | -28.8
41 | COc1ccc(CN(C(C)=O)c2cccc(C)c2C)cc1 | – | -29.4
42 | N#Cc1c(C(F)(F)F)cc(-c2ccccc2)nc1SCc1nc(N)nc(N2CCOCC2)n1 | 5.8 µM (active) | –
43 | CCCCN(CCCC)c1ccc(/C=C/c2ccnc3ccccc23)cc1 | 20.6 µM (active) | –
44 | C[C@@H]1O[C@@H](O[C@@H]2C(=O)c3c(O)cc(O)cc3O[C@H]2c2ccc(O)c(O)c2)[C@H](O)[C@H](O)[C@H]1O | – | 2.1
45 | C=CCN1C(=O)/C(=C\C=C2\N(C)c3ccccc3C2(C)C)SC1=S | 0.461 µM (active) | –
46 | CCn1c(SCC(=O)Nc2cccc(O)c2)nc2c1c(=O)n(C)c(=O)n2C | – | 0.997

Row | Compound | Potency | max response [%]
47 | CCn1cc(/C=C/c2cc[n+](C)cc2)c2ccccc21 | 0.79 µM (active) | –
48 | COc1ccc(-c2cc(NC(C)=O)c3ncc(-c4cc(OC)c(OC)c(OC)c4)n3c2)cn1 | 4.98 µM (active) | –
49 | O=C(COC(=O)C12CC3CC(CC(Cl)(C3)C1)C2)N1CCCCC1 | – | 1.53
50 | CCc1ccc(C2=NN(S(C)(=O)=O)C(c3cccs3)C2)cc1 (centres undefined) | 15.8 µM (active) | –
51 | CN(C)c1ccc(/C=C/c2ccnc3ccccc23)cc1O | 11.6 µM (active) | –
52 | O=C1c2cccc3c([N+](=O)[O-])ccc(c23)C(=O)N1c1ccccn1 | – | -0.304
53 | Cc1cc(/C=N/NC(=O)c2cc3ccccc3o2)c(C)n1C | – | -15.8
54 | COc1ccc2nc3ccccc3nc2c1NC(=O)c1ccc(Cl)cc1Cl | 3.53 µM (active) | –
55 | CCN(CC)c1ccc(/C=C/c2cc(-c3ccccc3)c3ccccc3n2)cc1 | 5.59 µM (active) | –
56 | CCC(=O)OCc1cnc(C)c2oc(=O)c(C(=O)Nc3ccccc3C(F)(F)F)cc12 | – | -0.08
57 | Cc1ccc2nccc(/C=C/c3ccc(N(C)C)cc3)c2c1 | 5.8 µM (active) | –
58 | CN(C)c1ccc(/C=C/c2ccnc3c(Cl)cccc23)cc1 | 4.11 µM (active) | –
59 | Cc1ccc(-c2ccc(/C=N/NC(N)=S)o2)cc1 | – | -8.18
60 | Cc1ccc(CN(C(=O)c2ccccc2F)c2ccccn2)o1 | – | -5.38
61 | CCCOc1ccccc1C1CC(=O)Nc2cc3c(cc21)OCO3 (centres undefined) | – | -14.8
62 | COc1ccc(C(=O)N/N=C/c2cc(Br)ccc2O)cc1OC | – | -1.32
63 | Cc1cnc(NC(=O)CC(C)c2ccccc2)s1 (centres undefined) | – | -26.1
64 | CC[n+]1c(C=C2C=C(C)OC(C)=C2)sc2ccccc21 | 2.31 µM (active) | –
65 | CCOc1ccc(NC(=O)/C(C#N)=C/c2ccc(N3CCCC3)c(C)c2)cc1 | 1.03 µM (active) | –
66 | C=CCN1C=CC(=C/C=C(/C#N)C(=O)OCC)C=C1 | – | -21.4
67 | COc1ccc(OC)c(NC(=O)Cn2c(=O)n(-c3ccc(Cl)cc3)c(=O)c3c(C)c(C)sc32)c1 | 20.6 µM (active) | –
68 | Cc1cc(-c2ccccc2)nc(N/N=C/c2ccccc2F)n1 | – | -4.11
69 | O=C(NC(=S)N1CCN(C2CCCCC2)CC1)c1ccccc1 | – | 3.13

Row | Compound | Potency | max response [%]
70 | CN(C)c1ccc(/C=C/c2ccncc2)cc1 | – | -29.1
71 | Cc1cccc2cc3c(N)c(C(=O)N4CCOCC4)sc3nc12 | 7.31 µM (active) | –
72 | CC(=O)Oc1cccc(N2C(=O)c3cccc4c([N+](=O)[O-])ccc(c34)C2=O)c1 | 14 µM (active) | –
73 | O=C(N/N=C/c1ccc([N+](=O)[O-])o1)c1cc2c(ccc3ccccc32)o1 | 9.2 µM (active) | –
74 | COC(=O)c1c(-c2cccnc2)csc1NC(=O)c1ccc2c(c1)OCO2 | – | -11.9
75 | COc1ccc(-n2c(O)c(/C=N/NS(=O)(=O)c3cc(C)ccc3C)c3ccccc3c2=O)cc1OC | 14.6 µM (active) | –
76 | N#CC1=C(S)N(c2ccc(F)cc2)C2(CCCCC2)NC1=O | – | 2.73
77 | Cc1ccc(Nc2nc(Cl)c(C=O)s2)cc1Cl | 23.1 µM (active) | –
78 | Cc1ccc(Cc2c(C3CCCCC3)nc3ccc(C)cn23)cc1 | – | -5.74
79 | COc1cccc(NC(=O)c2oc3ccc(S(=O)(=O)N4CCC5(CC4)OCCO5)cc3c2C)c1 | – | -28.1
80 | CC1(C)CCN2CCC(C)(C)c3c(O)ccc1c32 | 14 µM (active) | –
81 | CN(C)c1ccccc1-c1cc(NC=O)c2ncc(-c3cccc(C(F)(F)F)c3)n2c1 | 15.8 µM (active) | –
82 | Nc1c(C(=O)N/N=C/c2ccccc2Cl)oc2nc(-c3ccccc3)cc(-c3ccco3)c12 | 2.91 µM (active) | –
83 | CCOc1ccc(Br)cc1C1C(C(=O)OC)=C(N)Oc2cc(N(C)C)ccc21 (centres undefined) | – | -21.7
84 | Cc1cc(/C=C2\SC(=S)N(C)C2=O)c(C)n1-c1ccccc1O | 20.6 µM (active) | –
85 | COc1cccc(NC(=O)Nc2nc(-c3ccc(OC)c(OC)c3)cs2)c1 | – | -25.2
86 | CN(C)c1ccc(C=C2SC(=S)N(Cc3ccco3)C2=O)cc1 | 4.98 µM (active) | –
87 | COc1ccc(-c2nc3c4ccccc4ccn3c2Cc2ccsc2)cc1OC | – | -2.92
88 | Cc1ccc(-c2nc3ncccc3o2)cc1NC(=O)c1ccc([N+](=O)[O-])o1 | – | -17.2
89 | CC(=O)Nc1ccc(S(=O)(=O)Nc2nc3ccccc3nc2Sc2nncn2C)cc1 | – | -12.8
